# Assay results published in PubChem BioAssay.
# The source made the active and inactive calls.
# Key:
# [1] = system: Plasmodium falciparum Sir2 (PF13_0152, Sir2A); test: pfSir2 binders on small-molecule microarrays, primary screen, biochemical, small-molecule microarray, 635 nm fluorescence (AID 1098); conditions: small-molecule microarray binding, fluorescence 635 nm; higher = more signal;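 further: score merges spot fluorescence intensity with its signal-to-noise ratio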
# [2] = small-molecule microarray binders of probe aDKK1, primary screen, biochemical, biotinylated probe, 635/667 nm fluorescence (AID 1099); conditions: higher = more signal;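 further: score merges 667nm spot fluorescence with signal to noise across triplicate slides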
# [3] = small-molecule microarray binders of probe aCHRDL2, primary screen, biochemical, biotinylated probe, 635/667 nm fluorescence (AID 1100); conditions: higher = more signal
# [4] = splicing luciferase reporter signal modulators, primary screen, spliceosome inhibition project, cell-based, HEK293, splice +/- reporter (AID 1101); conditions: luminescence, 24 h, higher = more signal, called active from +8 up or from −8 down;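 further: HEK293 cells carrying a splicing-competent luciferase reporter gene; test concentration not given here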
# [5] = target: Fibroblast growth factor 10 (Homo sapiens) (UniProt O15520); test: FGF10 binders on small-molecule microarrays, primary screen, biochemical, small-molecule microarray, 635 nm fluorescence (AID 1102); conditions: FGF10 binding, fluorescence 635 nm, higher = more signal
# [6] = system: glycogen synthase kinase-3 (GSK3A per assay name; protocol says GSK3B); test: GSK3 binders on small-molecule microarrays, primary screen, biochemical, small-molecule microarray, 635 nm fluorescence, GSK3A (AID 1103); conditions: small-molecule microarray binding, fluorescence 635 nm; higher = more signal; further: the record names both GSK3A and GSK3B
# [7] = target: Epidermal growth factor receptor (Homo sapiens) (UniProt P00533); test: EGFR binders on small-molecule microarrays, primary screen, biochemical, small-molecule microarray, 635 nm fluorescence (AID 1104); conditions: EGFR binding, higher = more signal;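 further: score merges 667 nm emission intensity with spot signal to noise over triplicate slides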
# [8] = target: Follistatin-related protein 3 (Homo sapiens) (UniProt O95633); test: FSTL3 binders on small-molecule microarrays, primary screen, biochemical, small-molecule microarray, 635 nm fluorescence (AID 1105); conditions: FSTL3 binding, higher = more signal;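 further: score merges emission near 667 nm and signal to noise per printed spot across three slides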
# [9] = target: Dickkopf-related protein 1 (Homo sapiens) (UniProt O94907); test: DKK1 binders on small-molecule microarrays, primary screen, biochemical, small-molecule microarray, 635 nm fluorescence scan (AID 1106); conditions: DKK1 binding, higher = more signal;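 further: score merges emission near 667 nm with signal to noise over three replicate slides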
# [10] = system: Inhibin beta A chain (activin A); test: INHBA (activin A) binders on microarrays, primary screen, biochemical, small-molecule microarray, 635 nm fluorescence scan (AID 1107); conditions: small-molecule microarray binding, higher = more signal;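 further: mouse activin A protein probed at 4.33 µg/mL on printed slides; score merges bound-protein fluorescence near 667 nm with spot signal-to-noise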
# [11] = system: Human papillomavirus type 1a protein E7 (residues 44-93); test: HPV1a E7 fragment binders on microarrays, primary screen, biochemical, small-molecule microarray, residues 44-93, 635 nm fluorescence (AID 1108); conditions: small-molecule microarray binding, fluorescence 635 nm; higher = more signal;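 further: E7 fragment applied at 1 µg/mL in TBST for 1 h at 4 C; score combines spot fluorescence with its signal to noise ratio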
# [12] = modulators of HCV replicon luciferase signal, primary screen, HCV replication inhibitor project, Huh7 cells, luciferase reporter (AID 1109); conditions: 48 h, higher = more signal;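 further: huh7 hepatoma cells harbouring a luciferase neomycin HCV replicon reporter; luciferase luminescence as measure of HCV replicon replication; test concentration not given here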
# [13] = target: Left-right determination factor 2 (Homo sapiens) (UniProt O00292); test: LEFTY2 binders on small-molecule microarrays, primary screen, biochemical, small-molecule microarray, 635 nm fluorescence scan (AID 1110); conditions: LEFTY2 binding, higher = more signal
# [14] = target: Calmodulin-1 (Homo sapiens) (UniProt P0DP23); test: CALM1 binders on microarrays, EGTA buffer, profiling panel, biochemical, small-molecule microarray, Cy5-labelled CALM1 (AID 1111); conditions: Cy5-CALM1 binding fluorescence, higher = more signal;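 further: labelled calmodulin applied in Tris saline Tween buffer holding calcium plus EGTA and DTT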
# [15] = target: Calmodulin-1 (Homo sapiens) (UniProt P0DP23); test: calcium-bound CALM1 binders on microarrays, profiling panel, artefact control for SMM control-protein annotation, biochemical, small-molecule microarray, Cy5-labelled CALM1, plus calcium (AID 1112); conditions: Cy5-CALM1 binding fluorescence, higher = more signal;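 further: score merges spot fluorescence with signal to noise from triplicate slides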
# [16] = small-molecule microarray binders of probe aWnt5a, primary screen, biochemical, biotinylated probe, 635/667 nm fluorescence (AID 1113); conditions: higher = more signal;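 further: score merges 667 nm fluorescence intensity with signal-to-noise per printed feature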
# [17] = small-molecule microarray binders of probe aShh, primary screen, biochemical, biotinylated probe, 635/667 nm fluorescence (AID 1114); conditions: higher = more signal;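 further: probe is biotin-labelled aShh protein from a stem cell growth factor screen; measures binding of labelled protein to compounds printed on the slide; score merges feature fluorescence at 667 nm with signal-to-noise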
# [18] = small-molecule microarray binders of probe aNog, primary screen, biochemical, biotinylated probe, 635/667 nm fluorescence (AID 1115); conditions: higher = more signal;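 further: probe is biotinylated aNog protein used at 0.15 µg/mL for 1 h at 4 C; z-score combines 667 nm fluorescence of each spot with its signal to noise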
# [19] = target: Torsin-1A-interacting protein 1 (Homo sapiens) (UniProt Q5JTV8); test: LAP1 binders from COS7 cell lysate, primary screen, small-molecule microarray, 635/667 nm fluorescence (AID 1116); conditions: COS7-hLAP1 lysate binding, 635 nm fluorescence, higher = more signal
# [20] = target: Alpha-bungarotoxin (Bungarus multicinctus) (UniProt P60615); test: alpha-bungarotoxin binders on microarray, profiling panel, artefact control for SMM control protein annotation, biochemical, small-molecule microarray, Alexa647 label, 635/667 nm fluorescence (AID 1117); conditions: alpha-BTX-A647 binding fluorescence, higher = more signal
# Alpha-bungarotoxin (Bungarus multicinctus), sequence (P60615 whole entry, looked up): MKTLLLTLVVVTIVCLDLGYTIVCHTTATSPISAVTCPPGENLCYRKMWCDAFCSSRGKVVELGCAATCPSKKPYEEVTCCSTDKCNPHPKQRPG
# Fibroblast growth factor 10 (Homo sapiens), sequence (O15520 whole entry, looked up): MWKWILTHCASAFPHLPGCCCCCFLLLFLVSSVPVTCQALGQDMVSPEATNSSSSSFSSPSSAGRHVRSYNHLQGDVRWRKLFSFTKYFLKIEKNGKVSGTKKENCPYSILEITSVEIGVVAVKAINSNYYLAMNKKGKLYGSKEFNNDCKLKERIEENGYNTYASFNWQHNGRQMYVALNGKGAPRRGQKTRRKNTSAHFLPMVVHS
# Torsin-1A-interacting protein 1 (Homo sapiens), sequence (Q5JTV8 whole entry, looked up): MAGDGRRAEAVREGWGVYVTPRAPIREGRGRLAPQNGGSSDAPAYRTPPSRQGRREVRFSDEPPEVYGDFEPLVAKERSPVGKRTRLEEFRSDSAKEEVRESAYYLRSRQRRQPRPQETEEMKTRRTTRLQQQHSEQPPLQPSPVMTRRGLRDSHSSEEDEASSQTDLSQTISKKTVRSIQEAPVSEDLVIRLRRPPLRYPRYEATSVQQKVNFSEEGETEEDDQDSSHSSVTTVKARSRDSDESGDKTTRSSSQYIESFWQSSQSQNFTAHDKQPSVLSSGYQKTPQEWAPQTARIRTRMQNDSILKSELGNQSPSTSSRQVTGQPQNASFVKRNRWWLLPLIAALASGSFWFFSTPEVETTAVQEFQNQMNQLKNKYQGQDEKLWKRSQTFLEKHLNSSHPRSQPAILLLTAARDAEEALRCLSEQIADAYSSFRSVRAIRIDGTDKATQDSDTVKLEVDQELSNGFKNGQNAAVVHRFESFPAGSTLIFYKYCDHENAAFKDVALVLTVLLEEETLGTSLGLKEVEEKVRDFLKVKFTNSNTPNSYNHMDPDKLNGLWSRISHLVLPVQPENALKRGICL
# Epidermal growth factor receptor (Homo sapiens), sequence (P00533 whole entry, looked up): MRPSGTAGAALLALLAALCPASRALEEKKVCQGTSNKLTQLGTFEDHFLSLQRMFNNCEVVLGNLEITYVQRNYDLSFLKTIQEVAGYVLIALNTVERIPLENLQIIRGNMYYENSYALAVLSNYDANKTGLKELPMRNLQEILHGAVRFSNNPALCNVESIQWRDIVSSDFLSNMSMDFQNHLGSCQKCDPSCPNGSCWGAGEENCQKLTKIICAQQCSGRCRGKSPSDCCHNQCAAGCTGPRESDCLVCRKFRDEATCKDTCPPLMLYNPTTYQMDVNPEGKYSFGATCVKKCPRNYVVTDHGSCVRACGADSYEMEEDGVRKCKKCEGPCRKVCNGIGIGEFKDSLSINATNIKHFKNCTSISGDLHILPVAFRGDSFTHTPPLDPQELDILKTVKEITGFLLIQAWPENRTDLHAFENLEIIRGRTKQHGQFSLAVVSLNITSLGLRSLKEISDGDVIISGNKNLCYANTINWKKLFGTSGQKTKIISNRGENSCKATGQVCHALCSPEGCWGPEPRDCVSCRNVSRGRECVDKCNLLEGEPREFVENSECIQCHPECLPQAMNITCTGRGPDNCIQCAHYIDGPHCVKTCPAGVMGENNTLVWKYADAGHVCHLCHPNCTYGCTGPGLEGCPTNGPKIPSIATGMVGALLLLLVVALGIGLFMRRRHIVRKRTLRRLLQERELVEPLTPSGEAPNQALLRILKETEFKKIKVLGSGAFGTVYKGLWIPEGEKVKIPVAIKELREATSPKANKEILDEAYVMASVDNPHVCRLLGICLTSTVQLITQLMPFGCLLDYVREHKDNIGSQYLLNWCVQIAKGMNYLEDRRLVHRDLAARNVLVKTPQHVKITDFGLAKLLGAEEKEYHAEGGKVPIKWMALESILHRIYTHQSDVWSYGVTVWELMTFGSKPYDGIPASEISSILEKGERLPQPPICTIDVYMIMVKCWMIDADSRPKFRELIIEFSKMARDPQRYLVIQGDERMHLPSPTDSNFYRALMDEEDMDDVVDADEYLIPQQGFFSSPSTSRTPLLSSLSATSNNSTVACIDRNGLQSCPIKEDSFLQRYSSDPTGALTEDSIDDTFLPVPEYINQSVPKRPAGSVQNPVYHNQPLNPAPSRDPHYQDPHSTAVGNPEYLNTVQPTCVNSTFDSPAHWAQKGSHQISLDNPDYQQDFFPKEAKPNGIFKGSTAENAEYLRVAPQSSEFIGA
# Left-right determination factor 2 (Homo sapiens), sequence (O00292 whole entry, looked up): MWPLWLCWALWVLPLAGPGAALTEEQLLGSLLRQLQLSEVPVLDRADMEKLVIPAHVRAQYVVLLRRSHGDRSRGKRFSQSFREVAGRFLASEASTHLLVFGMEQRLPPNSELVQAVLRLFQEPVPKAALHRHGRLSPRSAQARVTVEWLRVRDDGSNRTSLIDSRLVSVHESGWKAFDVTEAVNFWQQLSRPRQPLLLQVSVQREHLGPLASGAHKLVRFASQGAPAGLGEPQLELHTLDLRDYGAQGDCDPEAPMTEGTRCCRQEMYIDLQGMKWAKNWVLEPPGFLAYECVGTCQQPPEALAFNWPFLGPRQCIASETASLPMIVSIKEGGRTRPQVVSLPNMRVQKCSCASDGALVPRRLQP
# Follistatin-related protein 3 (Homo sapiens), sequence (O95633 whole entry, looked up): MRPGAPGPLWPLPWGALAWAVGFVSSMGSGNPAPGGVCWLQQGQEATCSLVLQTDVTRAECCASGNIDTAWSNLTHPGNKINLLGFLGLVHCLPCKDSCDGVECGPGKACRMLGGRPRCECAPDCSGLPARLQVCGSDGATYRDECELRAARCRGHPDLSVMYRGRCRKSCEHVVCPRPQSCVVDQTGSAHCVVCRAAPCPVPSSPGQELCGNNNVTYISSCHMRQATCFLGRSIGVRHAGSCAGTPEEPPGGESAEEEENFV
# Dickkopf-related protein 1 (Homo sapiens), sequence (O94907 whole entry, looked up): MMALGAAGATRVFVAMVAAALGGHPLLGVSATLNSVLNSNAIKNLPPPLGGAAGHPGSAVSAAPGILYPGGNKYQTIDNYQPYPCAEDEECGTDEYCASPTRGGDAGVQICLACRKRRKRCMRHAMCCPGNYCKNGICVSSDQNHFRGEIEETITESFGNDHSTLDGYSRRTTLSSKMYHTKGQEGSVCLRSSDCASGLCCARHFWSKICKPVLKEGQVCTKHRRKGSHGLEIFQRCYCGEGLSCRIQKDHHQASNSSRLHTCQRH
Structure (SMILES),composite z-score [1],composite z-score [2],composite z-score [3],z-score [4],composite z-score [5],composite z-score [6],composite z-score [7],composite z-score [8],composite z-score [9],composite z-score [10],composite z-score [11],z-score [12],composite z-score [13],composite z-score [14],composite z-score [15],composite z-score [16],composite z-score [17],composite z-score [18],composite z-score [19],composite z-score [20]
COCCCNC(=O)[C@]1(Cc2ccccc2)N=C(c2ccc(OCCCO)cc2)O[C@@H]1c1ccccc1CN=[N+]=[N-],1.24,1.2,1.29,-0.97 (inactive),1.49,0.98,0.25,0.721,-0.0836,0.608,0.128,-2.18,-0.254,1.02,0.562,0.116,0.585,0.918,2.48,0.315
O=C1O[C@H](c2ccccc2)[C@H](c2ccccc2)N2[C@H]1[C@@H](C(=O)NC[C@H](O)c1ccccc1)[C@]1(C(=O)Nc3ccccc31)[C@H]2c1ccc(O)cc1,0.758,-0.0713,0.489,-0.4 (inactive),1.3,0.476,0.555,0.749,0.964,-1.04,0.69,-0.705,0.733,1.06,0.659,-0.124,-0.138,0.293,0.825,0.771
CN(C)CCCCCCNC(=O)[C@@H]1C[C@@H]2C(=O)N3CCC[C@H]3C(=O)N2[C@@H]1c1ccc(O)cc1,0.609,0.381,0.234,-1.51 (inactive),1.1,1.34,0.842,1.48,1.69,0.254,1.42,1.49,1.5,-1.95,-1.42,-0.062,0.42,-0.364,2.23,2.36
COc1ccc(C(O)C2C=CC3C(=O)N(C)C(=O)C3N2N(c2ccccc2)c2ccccc2)c2ccccc12 (stereo not given),1.42,0.464,1.04,1.04 (inactive),0.784,-0.16,0.23,1.19,0.569,1.13,-0.452,0.352,0.0468,-0.078,-0.511,0.0328,-0.0011,0.0984,1.68,0.429
CCCCN1CC=CC23O[C@@H]4/C=C\CCCOC(=O)C4[C@H]2C(=O)N(CCCCCO)[C@@H]3C1=O (stereo not given in full),1.29,-0.37,-0.167,1.08 (inactive),-0.552,-1.34,-1.13,-1.08,-0.443,0.653,-0.766,-0.895,-0.68,-0.803,-1.24,-0.172,-0.221,-0.357,0.328,-0.509
COCCOC(=O)N1C(=O)[C@@]2(c3ccccc31)[C@H](C(N)=O)[C@H]1C(=O)O[C@H](c3ccccc3)[C@H](c3ccccc3)N1[C@@H]2c1ccc(O)cc1,0.784,-0.566,0.481,-0.726 (inactive),0.0392,-0.0985,-0.458,0.292,-0.0601,0.0565,1.37,-0.328,0.113,0.0186,-0.346,-0.199,-0.0769,-0.334,-0.602,-0.364
CC(C)(C)OC(=O)CC[C@@]1(C(=O)N2CCCCC2)N=C(c2ccc(OCCCO)cc2)O[C@@H]1c1ccccc1,1.74,0.555,0.452,0.0826 (inactive),1.46,1.3,0.197,0.858,-0.219,0.6,1.44,-1.49,0.0209,1.72,-0.0506,0.168,0.476,0.414,0.774,0.873
C=C(CCCC)/C(=C/C[C@@H](OC(C)=O)c1ccccc1OCCO)c1cc(C(=O)OC)ccc1OC,0.175,-0.211,-0.271,-0.5 (inactive),-0.104,0.098,-0.657,-0.458,-0.149,0.864,0.129,-2.13,-0.346,-0.421,-0.798,-0.124,-0.0769,0.0459,-0.107,1.15
CC(C)[Si](C#CCCCC#N)(O[C@H](c1ccccc1)c1cn(Cc2cccc(Cl)c2)nn1)C(C)C,0.397,-0.0654,-0.594,-1.64 (inactive),0.483,1.18,0.376,1.11,0.968,-0.018,1.31,-1.7,0.634,-0.412,-0.745,-0.0977,-0.0553,-0.467,0.423,-0.0534
CN1C(=O)C2C=CC(C(O)c3c(F)cccc3Cl)N(NC(=O)OC(C)(C)C)C2C1=O (stereo not given),1.39,0.868,1.09,1.7 (inactive),0.458,0.891,0.307,0.649,-0.438,0.449,1.3,-0.28,-0.0662,2.03,0.498,0.0718,-0.167,1.46,2.03,1.35
COC(=O)c1c2oc(c1C(=O)OC)C(=O)N[C@@H](C(C)C)Cn1cc(nn1)C1(CCCCC1)NC(=O)N[C@H](CO)CC2,1.68,-0.324,-0.288,0.343 (inactive),0.408,0.0356,-0.375,-0.0824,0.145,-0.462,0.218,1.48,-0.05,-0.346,-0.403,-0.0269,-0.0769,0.621,0.764,-0.216
